Results filed as inconclusive are left out. The source made the active and inactive calls. Calls follow the shape of the dose curve; as a rule, active = well fitted cell-killing curve with a large enough effect; inconclusive = small, poorly fitted or top-dose-only effect, or effect the other way; inactive = flat fitted curve, though single readings scatter.
Tests used:
Assay in all cases: Primary qHTS to identify gynecologic anti-cancer compounds using libraries of approved drugs and bioactive compounds (AID 1345084); also: nearly all actives have a fitted effect of over 55% in size
Details in all cases: Gynecologic cancer cell panel viability, ATPlite luminescence, 48 h; series mostly up to 57.5 µM
[1] = system: OV90
How it was run: (§1)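 Measured: luminescence after ATPlite addition (15 min, RT). Exposure: 48 h, 37 C, 5% CO2.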

[2] = system: PA-1
How it was run: as §1

[3] = system: SKOV3
How it was run: as §1

[4] = system: Tov-21-G
How it was run: as §1

[5] = system: Tov112D
How it was run: as §1
% is scaled to controls: 0 for no effect and ±100 for the full control effect.

C[C@@H]1O[C@@H](OC[C@H]2O[C@@H](Oc3cc(O)cc4c3C(=O)C(O)(Cc3ccc(O)cc3)O4)[C@H](O)[C@@H](O)[C@@H]2O)[C@H](O)[C@H](O)[C@H]1O (stereo not given in full)
inactive: Potency [1] | Potency [2] | Potency [3] | Potency [4] | Potency [5]

Cn1nnc(-c2ccc(-c3ccc(N4C[C@H](CO)OC4=O)cc3F)cn2)n1
inactive: Potency [1] | Potency [2] | Potency [3] | Potency [4] | Potency [5]

C[C@]1(CO)CCC[C@]2(C)C3=C(CCC12)COC3 (stereo not given in full)
inactive: Potency [1] | Potency [2] | Potency [3] | Potency [4] | Potency [5]

CCCC(=O)O[C@@H]1[C@@H]2[C@@H](OC(C)=O)[C@]3(C)C(=O)[C@H]4[C@@H](OC(C)=O)C(C)(C)C[C@H]4[C@]3(C)C(=O)[C@@]2(OC(C)=O)C[C@@H]1C
inactive: Potency [1] | Potency [2] | Potency [3] | Potency [4] | Potency [5]

CCOCc1nc2c(N)nc3ccccc3c2n1CC(C)(C)O
inactive: Potency [1] | Potency [2] | Potency [3] | Potency [4] | Potency [5]

OC/C=C/c1ccc(O[C@@H]2O[C@H](CO)[C@@H](O)[C@H](O)[C@H]2O)cc1
inactive: Potency [1] | Potency [2] | Potency [3] | Potency [4] | Potency [5]

CC1(C)CCC(C)(C)c2cc(C3(c4ccc(C(=O)O)cc4)OCCO3)ccc21
inactive: Potency [1] | Potency [2] | Potency [3] | Potency [4] | Potency [5]

CC(C)CCC[C@@H](C)[C@H]1CC[C@H]2[C@@H]3CC(=O)[C@H]4C[C@@H](O)CC[C@]4(C)[C@H]3CC[C@]12C
inactive: Potency [1] | Potency [2] | Potency [3] | Potency [4] | Potency [5]

C/C(=C\CC[C@@H](C)[C@H]1CC(O)[C@@]2(C)C3CC[C@H]4C(C)(C)[C@@H](OC5OCC(O)C(O)C5OC5OC(CO)C(O)C(O)C5O)CC[C@@]45C[C@@]35CC(O)[C@]12C)C(=O)O (stereo not given in full)
inactive: Potency [1] | Potency [2] | Potency [3] | Potency [4] | Potency [5]

C=CC(=O)N1CCN(C(=O)CNc2cc(I)c(Cl)cc2O)CC1
inactive: Potency [1] | Potency [2] | Potency [3] | Potency [4] | Potency [5]

CC1CCC2(C=O)C(CO)=CCCC2C1(C)CC(=O)O (stereo not given)
inactive: Potency [1] | Potency [2] | Potency [3] | Potency [4] | Potency [5]

CC1OC(OC2C(C)OC(OC3C(OC(=O)C45CCC(C)(C)CC4C4=CCC6C7(C)CCC(OC8OC(C(=O)O)C(O)C(O)C8OC8OC(CO)C(O)C(OC9OC(C)C(O)C(O)C9O)C8O)C(C)(CO)C7CCC6(C)C4(C)CC5)OC(CO)C(O)C3O)C(O)C2O)C(O)C(O)C1O (stereo not given)
inactive: activity change, negative = cytotoxicity [1] 11.5% [at 6.55 µM] | activity change, negative = cytotoxicity [2] 0.842% [at 6.55 µM] | activity change, negative = cytotoxicity [3] 0% [at 6.55 µM] | activity change, negative = cytotoxicity [4] 2.91% [at 6.55 µM] | activity change, negative = cytotoxicity [5] 13.7% [at 6.55 µM]

Cc1cc(C)c2c(N)c(C(=O)NCc3ccc(Cl)cc3)sc2n1
inactive: Potency [1] | Potency [2] | Potency [3] | Potency [4] | Potency [5]

COC(=O)N(C)c1c(N)nc(-c2nn(Cc3ccccc3F)c3ncccc23)nc1N
inactive: Potency [1] | Potency [2] | Potency [3] | Potency [4] | Potency [5]

COc1c2c(c(C)c3c1C(=O)OC3)OC1(C)CC(O)C(C(C)(C)O)C(C)(CCC(=O)O)C1C2 (stereo not given)
inactive: Potency [1] | Potency [2] | Potency [3] | Potency [4] | Potency [5]

CC(=O)OC1C(c2ccccc2)CCC(c2ccccc2)C1OC(C)=O (stereo not given)
inactive: Potency [1] | Potency [2] | Potency [3] | Potency [4] | Potency [5]

CC1(C=O)CC[C@]2(C(=O)O[C@@H]3O[C@H](CO)[C@@H](O)[C@H](O)[C@H]3O)CC[C@]3(C)C(=CCC4[C@@]5(C)C[C@H](O)[C@H](O[C@@H]6OC[C@@H](O)[C@H](O)[C@H]6O)[C@@](C)(CO)C5CC[C@]43C)C2C1 (stereo not given in full)
inactive: activity change, negative = cytotoxicity [1] 9.96% [at 11.6 µM] | activity change, negative = cytotoxicity [2] -2% [at 11.6 µM] | activity change, negative = cytotoxicity [3] 1.41% [at 11.6 µM] | activity change, negative = cytotoxicity [4] -1.76% [at 11.6 µM] | activity change, negative = cytotoxicity [5] -0.249% [at 11.6 µM]

CC1=C(C(=O)O[C@@H]2O[C@H](COC3OCC(O)C(O)C3O)[C@@H](O)[C@H](O)[C@H]2O)C(C)(C)CCC1 (stereo not given in full)
inactive: Potency [1] | Potency [2] | Potency [3] | Potency [4] | Potency [5]

CC1(C)CCCC2(C)C1CC=C1C(=O)OC(O)C12O (stereo not given)
inactive: Potency [1] | Potency [2] | Potency [3] | Potency [4] | Potency [5]

CC[C@H]1OC(=O)[C@H](C)[C@@H](O[C@H]2C[C@@](C)(OC)[C@@H](O)[C@H](C)O2)[C@H](C)[C@@H](O[C@@H]2O[C@H](C)C[C@H](N(C)C)[C@H]2O)[C@](C)(O)C[C@@H](C)C(=O)[C@H](C)[C@H]2OC(=O)O[C@@]21C
inactive: Potency [1] | Potency [2] | Potency [3] | Potency [4] | Potency [5]
